# Results filed as inconclusive are left out. Active and inactive are the calls of the source. How the source made its calls: active means hit-call score of the fitted dose curve at least 0.9, where 1 is the maximum; inconclusive means response in the unintended direction; inactive means score below 0.9.
# How the values were obtained:
# [1] = target: Mitogen-activated protein kinase 3 (Homo sapiens) (UniProt P27361); experiment: NVS_ENZ_hMAPK3: NovaScreen (NVS) Enzymatic Assay for human Mitogen-Activated Protein Kinase 3 (MAPK 3) (AID 2283177)
# Mitogen-activated protein kinase 3 (Homo sapiens), sequence (P27361 whole entry, looked up): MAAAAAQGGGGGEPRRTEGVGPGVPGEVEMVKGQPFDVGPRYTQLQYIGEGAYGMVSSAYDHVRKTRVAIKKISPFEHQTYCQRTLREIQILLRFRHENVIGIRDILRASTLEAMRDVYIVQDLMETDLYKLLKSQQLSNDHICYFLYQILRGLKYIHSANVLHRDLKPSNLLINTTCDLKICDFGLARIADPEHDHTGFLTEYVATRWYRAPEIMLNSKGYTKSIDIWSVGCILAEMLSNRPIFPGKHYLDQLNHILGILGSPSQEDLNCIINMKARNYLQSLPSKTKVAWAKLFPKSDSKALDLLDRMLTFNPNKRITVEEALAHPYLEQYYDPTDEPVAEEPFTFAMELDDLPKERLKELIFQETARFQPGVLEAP
# In short: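 Cell-free enzymatic assay with recombinant protein and specific substrate; fluorescence and electrophoretic mobility shift read-out 1 h after dosing. Primary screen duplicate at 25 uM; actives then run in concentration-response up to 50 uM, loss of signal versus DMSO.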
# [2] = target: human Mitogen- and Stress-activated Protein Kinase-1 (Msk1), RPS6KA5 (gene 9252) (UniProt O75582); experiment: NVS_ENZ_hMsk1: NovaScreen (NVS) Enzymatic Assay for human Mitogen- and Stress-activated Protein Kinase-1 (Msk1) (AID 2283187)
# In short: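 Recombinant kinase with fluorescent substrate; product separated by electrophoretic mobility shift, read 1 h after dosing. Screened in duplicate at 25 uM; hits (e.g. ≥30% inhibition) tested in concentration–response up to 50 uM. DMSO baseline.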
# [3] = target: human Phosphodiesterase 4A1 (PDE4A1), PDE4A (gene 5141) (UniProt P27815); experiment: NVS_ENZ_hPDE4A1: NovaScreen (NVS) Enzymatic Assay for human Phosphodiesterase 4A1 (PDE4A1) (AID 2283191)
# human Phosphodiesterase 4A1 (PDE4A1), PDE4A (gene 5141), sequence (P27815 whole entry, looked up): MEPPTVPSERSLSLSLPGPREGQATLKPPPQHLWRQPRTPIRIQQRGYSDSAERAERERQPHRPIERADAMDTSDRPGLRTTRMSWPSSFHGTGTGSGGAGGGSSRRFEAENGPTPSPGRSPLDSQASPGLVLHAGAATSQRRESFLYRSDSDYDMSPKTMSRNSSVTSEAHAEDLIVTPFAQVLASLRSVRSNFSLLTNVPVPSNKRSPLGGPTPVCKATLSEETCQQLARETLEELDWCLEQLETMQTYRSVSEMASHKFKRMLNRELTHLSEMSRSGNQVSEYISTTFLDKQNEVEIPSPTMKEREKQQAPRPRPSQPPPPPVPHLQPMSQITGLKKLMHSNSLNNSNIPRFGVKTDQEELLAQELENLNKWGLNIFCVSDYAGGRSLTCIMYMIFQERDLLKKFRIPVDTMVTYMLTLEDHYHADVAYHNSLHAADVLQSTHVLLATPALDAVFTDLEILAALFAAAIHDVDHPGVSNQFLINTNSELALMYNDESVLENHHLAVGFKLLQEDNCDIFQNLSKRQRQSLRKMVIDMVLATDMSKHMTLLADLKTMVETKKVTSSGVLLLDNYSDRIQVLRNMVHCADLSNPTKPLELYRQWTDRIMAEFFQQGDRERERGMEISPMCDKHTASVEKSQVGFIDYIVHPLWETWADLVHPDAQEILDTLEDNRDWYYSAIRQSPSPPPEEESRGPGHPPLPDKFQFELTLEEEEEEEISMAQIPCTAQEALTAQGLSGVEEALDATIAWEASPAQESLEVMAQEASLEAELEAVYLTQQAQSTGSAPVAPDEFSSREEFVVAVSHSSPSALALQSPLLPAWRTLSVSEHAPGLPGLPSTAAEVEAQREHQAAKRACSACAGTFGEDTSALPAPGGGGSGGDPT
# In short: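 Cell-free recombinant human PDE4A1 with fluorescent substrate; product separated by electrophoretic mobility shift, 1 h. Screened at 25 uM, then up to 50 uM in concentration-response; loss of signal fitted against DMSO.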
# [4] = target: cAMP-dependent protein kinase catalytic subunit alpha (Homo sapiens) (UniProt P17612); experiment: NVS_ENZ_hPKA: NovaScreen (NVS) Enzymatic Assay for human Protein Kinase A (PKA) (AID 2283192)
# In short: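 Recombinant human PKA with specific fluorescent substrate, product separated by electrophoretic mobility shift, read 1 h after dosing. Primary screen at 25 uM in duplicate; actives then run in concentration-response up to 50 uM, activity relative to DMSO.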
# [5] = target: human Phosphoinositide 3-kinase alpha (PI3Ka), PIK3CA (gene 5290) (UniProt P42336); experiment: NVS_ENZ_hPI3Ka: NovaScreen (NVS) Enzymatic Assay for human Phosphoinositide 3-kinase alpha (PI3Ka) (AID 2283196)
# human Phosphoinositide 3-kinase alpha (PI3Ka), PIK3CA (gene 5290), sequence (P42336 whole entry, looked up): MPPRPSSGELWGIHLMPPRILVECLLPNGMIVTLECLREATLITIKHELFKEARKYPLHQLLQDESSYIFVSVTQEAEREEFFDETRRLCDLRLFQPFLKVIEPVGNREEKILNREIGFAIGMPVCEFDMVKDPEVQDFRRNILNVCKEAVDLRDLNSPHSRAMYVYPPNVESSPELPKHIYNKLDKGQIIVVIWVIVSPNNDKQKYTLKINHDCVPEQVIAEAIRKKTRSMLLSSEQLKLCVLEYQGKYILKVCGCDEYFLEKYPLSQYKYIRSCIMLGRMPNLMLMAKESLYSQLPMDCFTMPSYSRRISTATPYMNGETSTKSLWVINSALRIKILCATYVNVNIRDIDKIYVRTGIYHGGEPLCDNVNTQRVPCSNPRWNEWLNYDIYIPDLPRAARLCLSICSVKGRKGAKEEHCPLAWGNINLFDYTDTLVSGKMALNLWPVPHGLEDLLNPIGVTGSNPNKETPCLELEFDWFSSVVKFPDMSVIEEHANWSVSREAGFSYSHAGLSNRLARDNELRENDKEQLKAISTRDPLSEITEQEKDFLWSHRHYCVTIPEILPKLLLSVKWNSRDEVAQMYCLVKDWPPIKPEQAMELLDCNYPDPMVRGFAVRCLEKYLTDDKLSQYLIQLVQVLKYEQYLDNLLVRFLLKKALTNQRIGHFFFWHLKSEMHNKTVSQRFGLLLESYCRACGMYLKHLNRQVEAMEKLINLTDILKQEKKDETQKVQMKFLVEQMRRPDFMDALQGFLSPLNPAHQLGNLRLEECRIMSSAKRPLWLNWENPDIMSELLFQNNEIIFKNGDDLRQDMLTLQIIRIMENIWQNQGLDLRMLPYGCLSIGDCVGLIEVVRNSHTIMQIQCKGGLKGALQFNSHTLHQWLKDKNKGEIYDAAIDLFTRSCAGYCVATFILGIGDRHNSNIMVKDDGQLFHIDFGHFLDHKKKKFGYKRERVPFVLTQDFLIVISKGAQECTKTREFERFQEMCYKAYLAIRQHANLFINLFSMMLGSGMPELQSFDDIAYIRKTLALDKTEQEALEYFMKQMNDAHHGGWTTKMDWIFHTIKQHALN
# In short: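 Duplicate single-point screen (25 uM), then singleton dose-response (max 50 uM) for compounds meeting the threshold. Cell-free kinase reaction, 1 h; fluorescent mobility-shift readout.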
# [6] = target: Serine/threonine-protein phosphatase PP1-alpha catalytic subunit (Homo sapiens) (UniProt P62136); experiment: NVS_ENZ_hPPP1CA: NovaScreen (NVS) Enzymatic Assay for human Protein Phosphatase 1 Aatalytic subunit Alpha (PPP1CA) (AID 2283200)
# In short: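 Recombinant enzyme activity read by fluorescence with electrophoretic mobility shift separating substrate from product, 1.33 h after dosing; loss of signal vs DMSO baseline. Primary screen in duplicate at 25 uM; actives retested in concentration-response up to 50 uM.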
# [7] = target: human Protein Tyrosine Phosphatase Non-receptor Type 1 (PTPN1), PTPN1 (gene 5770) (UniProt P18031); experiment: NVS_ENZ_hPTPN1: NovaScreen (NVS) Enzymatic Assay for human Protein Tyrosine Phosphatase Non-receptor Type 1 (PTPN1) (AID 2283201)
# In short: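 Cell-free fluorogenic-substrate activity assay on recombinant enzyme, read 1.33 h after dosing by fluorescence and electrophoretic mobility shift; loss of signal vs DMSO baseline. Primary screen in duplicate at 25 uM, hits then run in concentration-response up to 50 uM.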
# [8] = target: Tyrosine-protein phosphatase non-receptor type 12 (Homo sapiens) (UniProt Q05209); experiment: NVS_ENZ_hPTPN12: NovaScreen (NVS) Enzymatic Assay for human Protein Tyrosine Phosphatase Non-receptor Type 12 (PTPN12) (AID 2283204)
# Tyrosine-protein phosphatase non-receptor type 12 (Homo sapiens), sequence (Q05209 whole entry, looked up): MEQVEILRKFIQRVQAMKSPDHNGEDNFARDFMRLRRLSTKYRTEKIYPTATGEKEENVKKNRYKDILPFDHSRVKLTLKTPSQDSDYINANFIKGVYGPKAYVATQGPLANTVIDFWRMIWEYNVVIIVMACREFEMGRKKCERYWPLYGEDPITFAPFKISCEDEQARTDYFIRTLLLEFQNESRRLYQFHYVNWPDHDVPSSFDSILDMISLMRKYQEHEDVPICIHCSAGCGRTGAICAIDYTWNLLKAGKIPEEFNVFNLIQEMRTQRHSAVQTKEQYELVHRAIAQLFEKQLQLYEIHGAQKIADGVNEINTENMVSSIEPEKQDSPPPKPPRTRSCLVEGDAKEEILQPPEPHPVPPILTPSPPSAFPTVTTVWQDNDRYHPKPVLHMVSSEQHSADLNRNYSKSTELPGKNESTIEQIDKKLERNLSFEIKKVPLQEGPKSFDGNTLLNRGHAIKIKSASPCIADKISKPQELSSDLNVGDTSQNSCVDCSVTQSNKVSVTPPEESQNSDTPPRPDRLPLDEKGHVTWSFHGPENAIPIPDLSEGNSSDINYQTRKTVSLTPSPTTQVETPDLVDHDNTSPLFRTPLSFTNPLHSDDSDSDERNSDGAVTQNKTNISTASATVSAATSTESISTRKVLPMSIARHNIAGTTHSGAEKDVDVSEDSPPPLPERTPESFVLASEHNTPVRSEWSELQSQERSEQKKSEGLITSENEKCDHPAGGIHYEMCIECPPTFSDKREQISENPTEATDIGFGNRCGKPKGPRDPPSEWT
# In short: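 Single-concentration duplicates (25 uM) preceded singleton concentration-response up to 50 uM for chemicals passing threshold. Cell-free recombinant PTPN12 activity was read 1.33 h after dosing via fluorescence after mobility-shift separation; loss of signal versus DMSO.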
# [9] = target: Tyrosine-protein phosphatase non-receptor type 13 (Homo sapiens) (UniProt Q12923); experiment: NVS_ENZ_hPTPN13: NovaScreen (NVS) Enzymatic Assay for human Protein Tyrosine Phosphatase Non-receptor Type 13 (PTPN13) (AID 2283205)
# In short: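 Cell-free assay of recombinant human PTPN13 with a fluorescent substrate, product separated by electrophoretic mobility shift and read 0.5 h after dosing. Primary screen at 25 uM in duplicate, then concentration-response up to 50 uM. Loss of signal fitted against DMSO.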
# [10] = target: Tyrosine-protein phosphatase non-receptor type 14 (Homo sapiens) (UniProt Q15678); experiment: NVS_ENZ_hPTPN14: NovaScreen (NVS) Enzymatic Assay for human Protein Tyrosine Phosphatase Non-receptor Type 14 (PTPN14) (AID 2283206)
# In short: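 Cell-free recombinant human PTPN14 with fluorescent substrate, read 0.5 h after dosing by fluorescence and electrophoretic mobility shift separating substrate from product. Primary screen at 25 uM in duplicate; hits run to 50 uM maximum; loss of signal versus DMSO.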
# [11] = target: human Protein Tyrosine Phosphatase Non-receptor Type 4 (PTPN4), PTPN4 (gene 5775) (UniProt P29074); experiment: NVS_ENZ_hPTPN4: NovaScreen (NVS) Enzymatic Assay for human Protein Tyrosine Phosphatase Non-receptor Type 4 (PTPN4) (AID 2283208)
# In short: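 Cell-free assay of PTPN4 expressed in Sf9 cells, using a fluorescent substrate with product separated by mobility shift; read 1.33 h after dosing. Single-point screen at 25 uM, then concentration-response up to 50 uM. Loss of signal relative to DMSO.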
# [12] = target: human Matrix Metalloproteinase-7 (MMP7), MMP7 (gene 4316) (UniProt P09237); experiment: NVS_ENZ_hMMP7: NovaScreen (NVS) Enzymatic Assay for human Matrix Metalloproteinase-7 (MMP7) (AID 2283183)
# human Matrix Metalloproteinase-7 (MMP7), MMP7 (gene 4316), sequence (P09237 whole entry, looked up): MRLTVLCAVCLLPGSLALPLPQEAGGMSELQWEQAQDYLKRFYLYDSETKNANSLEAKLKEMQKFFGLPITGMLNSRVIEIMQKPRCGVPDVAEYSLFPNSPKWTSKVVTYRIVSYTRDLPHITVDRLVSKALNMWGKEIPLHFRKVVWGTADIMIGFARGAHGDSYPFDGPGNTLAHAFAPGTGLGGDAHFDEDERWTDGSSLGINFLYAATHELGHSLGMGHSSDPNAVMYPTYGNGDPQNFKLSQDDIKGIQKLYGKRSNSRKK
# In short: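 Cell-free fluorescence enzymatic assay read 1 h after compound addition, activity loss analyzed against DMSO. Primary duplicate testing at 25 uM; compounds meeting threshold rerun in singleton concentration-response up to 50 uM.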
# [13] = target: human Phosphodiesterase 10 (PDE10), PDE10A (gene 10846) (UniProt Q9Y233); experiment: NVS_ENZ_hPDE10: NovaScreen (NVS) Enzymatic Assay for human Phosphodiesterase 10 (PDE10) (AID 2283195)
# In short: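 PDE10A, cell-free; 1 h incubation; fluorescence intensity + electrophoretic mobility shift separating substrate/product; DMSO = baseline; 25 uM duplicate primary, CRC up to 50 uM.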
# [14] = target: Tyrosine-protein phosphatase non-receptor type 11 (Homo sapiens) (UniProt Q06124); experiment: NVS_ENZ_hPTPN11: NovaScreen (NVS) Enzymatic Assay for human Protein Tyrosine Phosphatase Non-receptor Type 11 (PTPN11) (AID 2283202)
# In short: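 Recombinant human PTPN11 activity on a fluorescent substrate, with substrate/product separated by electrophoretic mobility shift; read 0.5 h after dosing, loss of signal vs DMSO. Duplicate 25 uM screen, then concentration-response up to 50 uM.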
# [15] = target: Collagenase 3 (Homo sapiens) (UniProt P45452); experiment: NVS_ENZ_hMMP13: NovaScreen (NVS) Enzymatic Assay for human Matrix Metalloproteinase-13 (MMP13) (AID 2283182)
# In short: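 Recombinant MMP13 cleaving fluorescent substrate, cell-free, measured 1 h after dosing. Primary duplicate screen at 25 uM; actives tested in concentration-response up to 50 uM; loss of signal relative to DMSO.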
# [16] = target: human Matrix Metalloproteinase-2 (MMP2), MMP2 (gene 4313) (UniProt P08253); experiment: NVS_ENZ_hMMP2: NovaScreen (NVS) Enzymatic Assay for human Matrix Metalloproteinase-2 (MMP2) (AID 2283184)
# human Matrix Metalloproteinase-2 (MMP2), MMP2 (gene 4313), sequence (P08253 whole entry, looked up): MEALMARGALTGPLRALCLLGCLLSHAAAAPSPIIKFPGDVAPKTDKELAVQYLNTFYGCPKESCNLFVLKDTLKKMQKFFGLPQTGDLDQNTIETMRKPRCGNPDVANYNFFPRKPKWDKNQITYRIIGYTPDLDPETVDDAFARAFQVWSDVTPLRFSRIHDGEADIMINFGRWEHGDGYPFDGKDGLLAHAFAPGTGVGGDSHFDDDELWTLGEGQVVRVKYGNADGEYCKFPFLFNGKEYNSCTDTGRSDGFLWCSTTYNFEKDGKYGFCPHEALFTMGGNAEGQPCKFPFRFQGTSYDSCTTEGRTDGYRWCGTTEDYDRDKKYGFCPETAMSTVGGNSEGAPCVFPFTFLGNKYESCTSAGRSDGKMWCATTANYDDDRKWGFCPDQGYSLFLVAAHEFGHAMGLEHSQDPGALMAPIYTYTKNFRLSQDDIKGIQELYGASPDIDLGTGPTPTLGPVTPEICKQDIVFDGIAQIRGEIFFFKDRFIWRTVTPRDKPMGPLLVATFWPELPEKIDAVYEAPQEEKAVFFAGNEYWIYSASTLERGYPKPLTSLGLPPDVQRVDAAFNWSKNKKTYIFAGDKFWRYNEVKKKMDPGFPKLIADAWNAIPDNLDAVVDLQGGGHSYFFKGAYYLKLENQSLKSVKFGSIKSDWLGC
# In short: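 Cell-free recombinant MMP2 activity with a fluorescent substrate, read 1 h after dosing. Primary screen in duplicate at 25 uM; actives then run in concentration series; loss of signal fitted versus DMSO.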
# [17] = target: human Matrix Metalloproteinase-3 (MMP3), MMP3 (gene 4314) (UniProt P08254); experiment: NVS_ENZ_hMMP3: NovaScreen (NVS) Enzymatic Assay for human Matrix Metalloproteinase-3 (MMP3) (AID 2283185)
# In short: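 Cell-free recombinant human MMP3 activity, fluorescence intensity read 1 h after dosing. Primary screen duplicate at 25 uM, actives retested in concentration series; loss of signal vs DMSO baseline.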
# [18] = target: human Matrix Metalloproteinase-9 (MMP9), MMP9 (gene 4318) (UniProt P14780); experiment: NVS_ENZ_hMMP9: NovaScreen (NVS) Enzymatic Assay for human Matrix Metalloproteinase-9 (MMP9) (AID 2283190);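 further: cell-free recombinant MMP9 protease activity read by fluorescent substrate signal; active means inhibition seen as loss of fluorescence signal versus DMSO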
# human Matrix Metalloproteinase-9 (MMP9), MMP9 (gene 4318), sequence (P14780 whole entry, looked up): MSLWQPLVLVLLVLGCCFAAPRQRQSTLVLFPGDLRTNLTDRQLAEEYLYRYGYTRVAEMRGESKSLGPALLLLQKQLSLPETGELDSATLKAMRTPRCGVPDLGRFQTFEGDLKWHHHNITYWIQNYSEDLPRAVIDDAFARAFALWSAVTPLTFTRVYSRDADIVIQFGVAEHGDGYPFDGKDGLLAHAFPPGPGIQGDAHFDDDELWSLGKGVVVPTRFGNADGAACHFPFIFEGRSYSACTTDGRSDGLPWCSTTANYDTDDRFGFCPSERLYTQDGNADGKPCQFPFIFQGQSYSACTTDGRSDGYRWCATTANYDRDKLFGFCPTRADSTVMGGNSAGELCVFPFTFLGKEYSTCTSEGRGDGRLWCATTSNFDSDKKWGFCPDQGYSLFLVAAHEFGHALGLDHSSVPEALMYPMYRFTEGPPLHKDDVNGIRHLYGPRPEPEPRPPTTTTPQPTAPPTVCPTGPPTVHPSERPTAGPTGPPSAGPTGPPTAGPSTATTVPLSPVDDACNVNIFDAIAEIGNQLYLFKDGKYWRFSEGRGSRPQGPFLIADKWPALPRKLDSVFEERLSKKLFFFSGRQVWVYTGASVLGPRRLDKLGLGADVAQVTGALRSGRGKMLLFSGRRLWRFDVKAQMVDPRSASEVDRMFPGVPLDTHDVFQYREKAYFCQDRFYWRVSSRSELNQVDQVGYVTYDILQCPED
# In short: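 Screening concentration 25 uM, duplicate wells, then dose series for confirmation. Cell-free enzymatic reaction measured by fluorescence intensity 1 h post-dosing; decreased signal versus DMSO taken as activity.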
compound,measurement,setting,value
Cc1ccc(N)cc1O,AC50,[1],20.1 µM (active)
same,outcome,[2],inactive
same,outcome,[3],inactive
same,outcome,[4],inactive
same,outcome,[5],inactive
same,outcome,[6],inactive
same,outcome,[7],inactive
same,outcome,[8],inactive
same,outcome,[9],inactive
same,outcome,[10],inactive
same,outcome,[11],inactive
CCOCCOCCOCCO,AC50,[12],28.2 µM (active)
Cn1c(=O)cc(Oc2ccc(F)cc2F)c2cnc(NCC(C)(C)O)nc21,AC50,[1],34.6 µM (active)
same,AC50,[3],0.914 µM (active)
same,AC50,[13],8.25 µM (active)
O=C(O)c1cccc(Oc2ccccc2)c1,outcome,[12],inactive
same,outcome,[3],inactive
same,outcome,[4],inactive
same,outcome,[13],inactive
same,outcome,[5],inactive
same,outcome,[6],inactive
same,outcome,[14],inactive
same,outcome,[8],inactive
same,AC50,[9],0.119 µM (active)
same,outcome,[11],inactive
CCc1cc(SCc2sc(-c3ccc(C(F)(F)F)cc3)nc2CN2CCN(c3ccc(OC)cc3)CC2)ccc1OCC(=O)O,AC50,[15],5.85 µM (active)
same,AC50,[16],19.8 µM (active)
same,outcome,[17],inactive
same,AC50,[18],8.8 µM (active)
CCCCC(CC)COC(=O)c1ccc(C(=O)OCC(CC)CCCC)cc1 (centres undefined),outcome,[15],inactive
same,outcome,[16],inactive
same,outcome,[18],inactive
Fc1ccccc1[C@@H](F)COC1CCC(Nc2ncnc3[nH]ncc23)CC1 (some centres undefined),outcome,[15],inactive
same,outcome,[18],inactive
C=CC(=C)CCC=C(C)C,AC50,[12],6.56 µM (active)
CC(C)c1cccc(C(C)C)c1N1C(=O)c2ccc(O)cc2C1=O,outcome,[1],inactive
same,outcome,[12],inactive
same,outcome,[16],inactive
same,outcome,[2],inactive
same,AC50,[5],0.533 µM (active)
same,outcome,[7],inactive
same,outcome,[8],inactive
same,outcome,[10],inactive
O=C(NS(=O)(=O)/C=C/c1ccccc1)c1ccc(F)cc1Cl,outcome,[1],inactive

# Source: PubChem BioAssay (EPA / NIEHS)
